According to the supplement of paper PMC4237247:
Where a name gives a salt, the structure may show the parent alone.

system: HeLa; assay: percent cells in G2/M phase; higher = more G2/M arrest; conditions: 10 µM; 20 h
Experimental: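 HTS of 79,827 drug-like compounds at 10 uM. HeLa cells in 384-well plates were treated for 20 h, fixed, stained with Vybrant DyeCycle Green and scanned on an Acumen eX3 cytometer to give per-well cell cycle profiles (% cells in each phase). The plate Z' was 0.51. Only hits are listed: G1 hits >4 SD and S hits >5 SD from the mean.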

Structure (SMILES) | percent cells in G2/M phase [%]
O=C1c2c(O)ccc(O)c2C(=O)c2c(NCCNCCO)ccc(NCCNCCO)c21 [Mitoxantrone dihydrochloride] (hit class: G1-phase inhibitor) | 0.73
CCN(CC)Cc1c(O)ccc2c(=O)c(-c3ccccc3)coc12 (hit class: S-phase inhibitor) | 17
C[C@@H]1CCC[C@H](C)N1NC(=O)c1ccc(Cl)c(S(N)(=O)=O)c1 [Clopamide] (hit class: G1-phase inhibitor) | 15.9
Cc1cc(N2CCCCC2)c(F)cc1[N+](=O)[O-] (hit class: S-phase inhibitor) | 22.3
Cn1c(SCc2ccccc2)nc2ccccc2c1=O (hit class: S-phase inhibitor) | 15.4
Nc1ccn([C@H]2CC[C@@H](CO)O2)c(=O)n1 [Zalcitabine] (hit class: S-phase inhibitor) | 29.8
CC(=O)C1=C(O)C(=O)N(CC(=O)O)C1c1ccccc1F (configuration not stated) (hit class: S-phase inhibitor) | 12.9
COc1c(C)c2c(c(O)c1C/C=C(\C)CCC(=O)O)C(=O)OC2 [Mycophenolic acid] (hit class: S-phase inhibitor) | 28.6
c1ccc2c(c1)Nc1nc3ccccc3nc1O2 (hit class: G1-phase inhibitor) | 21.4
Cc1ccc(-c2cc(-c3ccccc3Cl)[nH]n2)c(O)c1 (hit class: G1-phase inhibitor) | 17.1
Cc1cc([N+](=O)[O-])ccc1NCc1ccc(F)c(F)c1 (hit class: G1-phase inhibitor) | 18.3
C[C@@H]1C[C@H]2[C@@H]3C[C@H](F)C4=CC(=O)C=C[C@]4(C)[C@@]3(Cl)[C@@H](O)C[C@]2(C)[C@H]1C(=O)COC(=O)C(C)(C)C [Clocortolone pivalate] (hit class: S-phase inhibitor) | 30.1
O=C(COc1ccc(Cl)cc1)NC(Cc1c[nH]c2ccccc12)C(=O)O (configuration not stated) (hit class: G1-phase inhibitor) | 20.6
COc1[nH]c2ccccc2c1C=NO (hit class: S-phase inhibitor) | 12.8
COc1ccc(C(=O)c2coc3ccc(OC)cc3c2=O)cc1 (hit class: G1-phase inhibitor) | 19
COc1ccc(CSc2nncn2N)cc1 (hit class: S-phase inhibitor) | 15.1
CC[C@@H](C(=O)[C@@H](C)[C@@H](O)[C@H](C)CCc1ccc(C)c(O)c1C(=O)O)[C@H]1O[C@](CC)([C@H]2CC[C@](O)(CC)[C@H](C)O2)C[C@@H]1C [Lasalocid sodium salt] (hit class: G1-phase inhibitor) | 16.8
